Myeloid diff MLP: myeloid differentiation induction. ER-HoxA9 myeloid progenitors, lysozyme-GFP differentiation, flow cytometry. calls only at 10 µM. 360,000 compounds, 1% hits;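 active = normalized GFP-positive differentiation at or above the plate's own cutoff, the solvent-only control mean plus 3 SD; inconclusive = no clear call, values can overlap the other calls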;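 note: cells exposed to compound for four days before flow analysis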
beta cell repl: inducers of beta-cell replication in MIN6 cells; MIN6 cells proliferation, ATPlite luminescence, 48 h; cells starved in 0.2% serum; 100% = growth in 10% serum; proliferation, % at 10 µM; 330,000 compounds, 0.29% hits;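 active = compounds whose signal lies at least 3.5 SD above the mean of all wells on their plate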;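 note: 0% = DMSO-treated cells in low-serum medium and 100% = 10% serum control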
ABCB6 inh 2: inhibitors of human ABC transporter ABCB6. K562-ABCB6 porphyrin accumulation, flow cytometry, 1 h; active compounds read low. fluorescence ratio to DMSO, % at 10 µM. 360,000 compounds, 0.19% hits. AID 602162;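 active = fluorescence ratio to DMSO below 75%, the collection mean minus 3 SD; inconclusive = too few cells collected in the well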;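 note: signal is porphyrin accumulated inside mitochondria; 100% equals median channel fluorescence of DMSO control wells; lower ratio means ABCB6 inhibition with less porphyrin fluorescence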
Target sequence (Q9NP58 whole entry, looked up): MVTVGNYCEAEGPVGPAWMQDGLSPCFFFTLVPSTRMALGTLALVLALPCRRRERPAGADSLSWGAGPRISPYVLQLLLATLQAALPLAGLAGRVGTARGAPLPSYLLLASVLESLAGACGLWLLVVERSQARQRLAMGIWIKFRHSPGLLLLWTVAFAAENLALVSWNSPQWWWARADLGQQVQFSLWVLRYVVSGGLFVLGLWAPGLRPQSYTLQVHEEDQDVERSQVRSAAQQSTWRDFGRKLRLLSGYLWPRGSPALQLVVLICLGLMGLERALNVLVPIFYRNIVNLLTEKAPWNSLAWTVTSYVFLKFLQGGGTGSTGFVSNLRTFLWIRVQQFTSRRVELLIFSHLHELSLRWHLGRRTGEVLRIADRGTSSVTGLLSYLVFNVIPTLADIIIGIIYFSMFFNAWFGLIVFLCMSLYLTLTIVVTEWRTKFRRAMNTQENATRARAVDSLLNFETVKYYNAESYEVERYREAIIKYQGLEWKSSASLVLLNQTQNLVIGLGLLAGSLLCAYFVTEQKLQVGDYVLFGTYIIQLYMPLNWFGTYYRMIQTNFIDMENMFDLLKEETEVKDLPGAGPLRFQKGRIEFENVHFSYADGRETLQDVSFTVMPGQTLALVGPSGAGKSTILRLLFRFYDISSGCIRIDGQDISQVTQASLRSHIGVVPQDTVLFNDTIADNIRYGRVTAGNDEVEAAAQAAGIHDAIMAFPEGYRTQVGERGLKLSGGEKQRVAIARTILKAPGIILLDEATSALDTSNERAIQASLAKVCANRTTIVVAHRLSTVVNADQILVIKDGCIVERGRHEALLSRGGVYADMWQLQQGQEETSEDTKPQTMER
H9c2 protect: myocardial damage modulation in H9c2 cells; H9c2 cardiomyocytes, H2O2 injury protection, ATPLite, 2 h; protection from H2O2 cell death, % at 20 µM; 360,000 compounds, 0.63% hits;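 active = compounds giving at least 50% protection of heart cells from peroxide-induced death in the single-dose screen, raw or plate-pattern-corrected value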;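 note: 0% = DMSO wells with peroxide and 100% = DMSO wells without peroxide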
hiPSC survival: hiPSC single-cell survival enhancement; ATPlite luminescence; 100% = ROCK inhibitor wells, 0% = DMSO; survival enhancement, % at 20 µM; 360,000 compounds, 0.044% hits; AID 602274; in the data active = survival enhancement above about 18%;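 note: cells exposed to compounds for 16 hours before the ATP read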
* hit, by the source's call; i = inactive; ? = inconclusive; . = not tested or not shown; + = active, no number. Compounds with a hit are over-represented: about 2.2% of the library has one in this group of screens.

SMILES | Myeloid diff MLP | beta cell repl | ABCB6 inh 2 | H9c2 protect | hiPSC survival
CC(=O)NS(=O)(=O)c1cccnc1Nc1ccc(Cl)c(Cl)c1 | i | 1.9 | 112.0 | -9.3 | -2.5
C=CCNC(=O)c1ccc(CN(c2ccc(OCC)cc2)S(=O)(=O)c2ccc(C)cc2)cc1 | i | -3.1 | 97.0 | 4.2 | -0.3
COc1ccc(C)cc1Nc1nc(-c2ccccc2O)nc2ccccc12 | i | 1.0 | 101.0 | -3.7 | 0.4
O=C(CCn1nc(-c2ccc(Cl)cc2)ccc1=O)NCc1cccnc1 | i | 2.7 | 106.0 | 5.4 | -0.1
CC(C)Oc1cccc(C(=O)NC(=S)Nc2ccc3c4c(cccc24)CC3)c1 | + | -2.8 | 203.0 | -9.7 | -2.9
CC12CCC(C(=O)N(CSC(=S)N/N=C\c3ccccc3O)C1=O)C2(C)C (centres undefined) | i | -1.4 | 92.0 | 52.5* | -1.9
CCOC(=O)C1CCN(C(=O)c2ccccc2Oc2ccccc2)CC1 | i | 0.6 | 98.0 | -8.9 | 0.2
Cc1cc(C)c(C#N)c(Sc2nc(C)c([N+](=O)[O-])c(C)c2C#N)n1 | + | . | 95.0 | 0.8 | -1.1
O=C(NNC(=O)C12CC3CC(CC(C3)C1)C2)c1ccccc1O | i | -5.6 | 93.0 | 49.4 | -0.5
NC(=O)c1c(NC(=O)Cn2nc(C(=O)O)c3ccccc3c2=O)sc2c1CCC2 | i | 4.9 | 97.0 | 54.3* | -0.1
CCOc1cc(/C=C/C(=O)c2ccc3c(c2)OCCO3)ccc1OCC(=O)N(C)C | + | -3.3 | 99.0 | 5.3 | 0.6
O=C(Nc1ccc2c3c(cccc13)CC2)c1ccco1 | + | -1.1 | 151.0 | -4.8 | 0.3
COc1ccc(C(=O)C(OC(=O)c2ccc(C)c(NC(C)=O)c2)c2ccccc2)cc1 (centres undefined) | + | -0.3 | 98.0 | 4.0 | -1.4
CCOC(=O)C1(Cc2ccccc2C)CCCN(C(=O)CSC)C1 (centres undefined) | i | . | 93.0 | 6.2 | 1.6
O=C(CSc1ccccc1)N/N=C/c1ccccc1O | i | -4.5 | 92.0 | 51.0* | 3.3
O=C1C2=C(NC(=S)NC2c2ccc(Cl)cc2)NC(c2ccc(Cl)cc2)N1c1ccc(Cl)cc1 (centres undefined) | + | -5.5 | 96.0 | -33.7 | 1.7
CC(=O)Nc1ccc(SCC(=O)OCC(=O)NC(=O)NC2CCCC2)cc1 | i | -0.8 | 102.0 | 13.7 | 0.7
CCOC(=O)c1c(-c2cc(OC)c(OC)c(OC)c2)csc1N | i | . | 96.0 | -1.4 | 20.8*
CCN1CCc2c(sc(NC(=O)Nc3ccc(Cl)c(Cl)c3)c2C(N)=O)C1 | + | . | 944.0 | 26.7 | 5.0
O=C1NC[C@H](c2ccccc2)OC(=O)[C@H](Cc2ccc(F)cc2)C/C=C\C[C@H]1CC(=O)N(CCO)Cc1ccccc1 | ? | -3.9 | 94.0 | 94.4* | 0.0
O=C(CCl)N1c2ccccc2CCc2ccccc21 | + | -4.6 | 406.0 | -0.2 | -0.5
O=c1[nH]cnc2sc3c(c12)CCC3 | i | -3.0 | 100.0 | 59.8* | 0.0
COc1ccccc1CNc1cc(CSc2ccc(Cl)cc2)nc(C)n1 | i | -2.2 | 108.0 | -14.0 | 2.5
COc1ccc2c(C)cc(SCn3nnc4ccccc4c3=O)nc2c1 | i | -3.5 | 76.0 | 1.4 | 2.9
Cc1ccccc1Oc1cc(-n2ncc(Cl)c(Cl)c2=O)ncn1 | ? | . | 60.0* | -8.1 | -1.9
SMILES | Myeloid diff MLP | beta cell repl | ABCB6 inh 2 | H9c2 protect | hiPSC survival
Cc1ccc(C)c(NC(=O)C(Sc2ncnc3ccccc23)c2ccccc2)c1 (centres undefined) | i | 0.0 | 99.0 | 54.8* | 1.4
NC(=S)Nc1cc2ccccc2c2ccccc12 | i | -5.1 | 105.0 | 18.2 | 0.0
Cc1[nH]n(-c2nc(-c3ccc(Cl)cc3)cs2)c(=O)c1N=Nc1ccc(O)cc1 | . | -5.5 | 135.0 | 79.9* | -1.6
O=C(N/N=C/c1ccc([N+](=O)[O-])s1)c1cccc(Br)c1 | + | -6.0 | 98.0 | 10.1 | -2.4
COc1ccc(N2CCN(c3ccc(N4C(=O)CC(C)C4=O)cc3[N+](=O)[O-])CC2)cc1 (centres undefined) | i | 0.1 | 97.0 | -10.0 | 0.3
CN1CCN(S(=O)(=O)c2cccc(C(=O)Nc3cc(C(F)(F)F)ccc3N3CCCCC3)c2)CC1 | + | -5.9 | 99.0 | -0.5 | 0.4
CC1CN(c2nn3c(=O)c4ccccc4nc3c3ccccc23)CC(C)O1 (centres undefined) | i | 0.1 | 99.0 | 65.2* | -2.0
CCOC(=O)c1c(N)c2cc([N+](=O)[O-])cnc2n1C | i | 2.7 | 104.0 | -7.7 | 0.0
CCCCCCSc1ccc(-c2nc3ccc(Cl)cn3c2NC2CCCCC2)cc1 | + | -2.3 | 102.0 | -7.6 | 4.4
O=C(NC1CCCCC1)c1ccc([N+](=O)[O-])o1 | + | 0.0 | 99.0 | -12.8 | -0.7
NC(=O)c1cccn1Cc1ccccc1Cl | i | -1.8 | 93.0 | -7.5 | -1.4
O=C(OCC(=O)N1CCc2ccccc21)c1n[nH]c(=O)c2ccccc12 | i | -5.4 | 100.0 | 72.9* | 0.3
O=C(CCc1nnc2n(Cc3ccc(Cl)cc3)c(=O)c3ccccc3n12)N1CCN(c2ccccn2)CC1 | i | -6.5 | 98.0 | 49.2 | -0.4
COc1ccc(C)cc1S(=O)(=O)Nc1cc2c3c(c1)CC(=O)N3CCC2 | i | -0.6 | 102.0 | 8.4 | 0.3
CC(C)CC(=O)Nc1ccc(-c2cn3ccsc3n2)cc1 | i | -3.7 | 97.0 | -32.9 | -7.1
CN(C)c1ccc(CNC(=O)C2CCN(S(=O)(=O)c3ccc4c(c3)CCCC(=O)N4)CC2)cc1 | + | -4.5 | 110.0 | -0.1 | -0.4
Cc1cc(NCC2CCCCC2)nc2ccccc12 | + | -3.3 | 163.0 | -5.7 | 0.1
O=C1CCCC[C@@H](CO)[C@H](O)C[C@H](c2ccccc2)O1 | i | . | 100.0 | . | -0.8
O=C1NCN(C2CCCCC2)CN1 | i | . | 88.0 | 4.6 | -1.2
Cc1ccc(S(=O)(=O)N2CCOCC2)cc1C(=O)NC1=NCCS1 | i | 0.6 | 100.0 | -0.6 | 0.1
O=C1NC(=O)c2cc([N+](=O)[O-])cc3cccc1c23 | i | -3.8 | 106.0 | 54.7* | 0.2
Cc1ccc(O)c(NC(=O)c2cccc(S(=O)(=O)N3CCCCC3)c2)c1 | + | -2.8 | 103.0 | -4.4 | 2.1
CCOc1cc(/C=C/C(=O)OCC(=O)NCC2CCCO2)cc(Cl)c1OC (centres undefined) | i | 0.5 | 97.0 | -0.7 | 2.0
C[C@H](CO)N1C[C@H](C)[C@@H](CN(C)S(=O)(=O)c2ccc3ccccc3c2)OCc2cnnn2CCCC1=O | + | . | 94.0 | 5.3 | 0.6
CCn1c(SCc2ccccc2)nc2c1c(=O)[nH]c(=O)n2C | i | -4.2 | 102.0 | 2.6 | -0.1
O=C(CN1CCN(S(=O)(=O)c2cccc(Cl)c2)CC1)NCC1(N2CCOCC2)CCCCC1 | i | -2.3 | 102.0 | 6.3 | -0.5

Screens from PubChem BioAssay.
